# Source: PubChem BioAssay
# PfHsp90 set2 = growth inhibition of PfHsp90-expressing yeast, primary screen, antimalarial PfHsp90 inhibitor project, S. cerevisiae, BacTiter-Glo luminescence, single point, set 2. BacTiter-Glo ATP, 48 h; yeast lacking PDR1 and PDR3 efflux regulators. inhibition, % at 9.4 µM. 310,000 compounds, 0.32% hits;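 active = every replicate shows inhibition above about 80%, whatever the replicate mean, limit read from the data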;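 also: 0% = DMSO neutral controls and 100% = 20 µM radicicol positive controls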
# TIM10 inh = growth inhibitors of isogenic TIM10 control yeast, primary screen, counter-screen for tim10-1 yeast inhibitor project, luminescence, uHTS; S. cerevisiae TIM10 strain growth, BacTiter-Glo luminescence, 24 h; inhibition, % at 10 µM; 330,000 compounds, 1.4% hits; AID 463195, 2010;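 active = inhibition of 40% or more at the single tested concentration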;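 also: wild-type TIM10 isogenic control strain grown at permissive 25 °C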
# tim23-1 inh = growth inhibitors of tim23-1 mutant yeast, primary screen, luminescence, uHTS; 330,000 compounds, 1.3% hits; S. cerevisiae tim23-1 growth, BacTiter-Glo luminescence, 24 h; AID 463212, 2010; inhibition, % at 20 µM;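 active = growth inhibition of the mutant yeast at or above 50%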;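 also: temperature-sensitive mutant grown at 25 °C; plate controls were DMSO-treated mutant yeast for no effect and medium wells lacking yeast for full effect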
# NLRP3 yeast inh = NALP3 inflammasome inhibitors in reconstituted yeast, primary screen, luminescence, uHTS; Yeast reconstituted NLRP3/ASC/caspase-1, beta-gal luminescence, 24 h; AID 2825, 2010; 330,000 compounds, 0.39% hits; inhibition, % at 10 µM;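 active = inhibition of 50% or more; inactive = inhibition below 50%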;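 also: plate controls were induced DMSO wells for no effect and uninduced yeast grown without galactose for full effect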
# tim10-1 inh = growth inhibitors of tim10-1 mutant yeast, primary screen, luminescence, uHTS; S. cerevisiae tim10-1 ts strain growth, BacTiter-Glo, 24 h; inhibition, % at 20 µM; 330,000 compounds, 2.2% hits; AID 463190, 2010;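 active = inhibition of at least 40%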;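 also: mutant grown at 25 °C; 0% = DMSO wells with yeast and 100% = wells holding no yeast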
# NALP3 confirm = NALP3 inhibitors retested in yeast, confirmation, luminescence, single concentration; shares compounds with NLRP3 yeast inh; yeast expressing human NALP3; inhibition, % at 10 µM; 1,300 compounds, 81% hits; AID 435006, 2010; in the data active = inhibition above about 48%
# Casp1-ASC yeast = CASP1-PYCARD signaling inhibition in yeast, confirmatory test, counterassay for NLRP3 inhibitor program, one-dose; 1,000 compounds, 66% hits; shares compounds with NLRP3 yeast inh; yeast expressing Caspase-1-ASC, luminescence counter screen; inhibition, % at 10 µM; AID 488784, 2010
# NALP3 retest = NALP3 inhibitors in yeast, repeat test, confirmation, luminescence, single concentration, retest; 1,000 compounds, 53% hits; yeast expressing human NALP3, luminescence read-out; inhibition, % at 10 µM; shares compounds with NLRP3 yeast inh
# Starred values were filed as active, the others as inactive; . = no result given. The list is not random: actives were taken first. Their share in the collection is about 3.7%. Rule as the data show it, unless noted: active = inhibition above about 50%; inactive = the rest.
SMILES,PfHsp90 set2,TIM10 inh,tim23-1 inh,NLRP3 yeast inh,tim10-1 inh,NALP3 confirm,others
C[C@]12CCC3C(CC[C@H]4C[C@@H](O)CC[C@]34C)[C@H]1C=CC2=O (some centres not stated),-8.9,12.6,36.6,55.3*,16.8,60.0*,
C[C@]12CC[C@@H](O)CC1=CCC1C2CC[C@@]2(C)C1C[C@@H](F)[C@H]2O (some centres not stated),8.1,.,.,.,.,.,
C[C@]12CC[C@H](O)CC1=CCC1C2CC[C@@]2(C)C1C[C@@H]1CC(=O)O[C@@H]12 (some centres not stated),16.3,18.9,13.0,43.8,17.6,.,
O=C(c1ccccc1)C(CN1CCCC1)c1ccccc1 (configuration not stated),7.6,.,.,.,.,.,
Oc1c(Cl)cc(Cl)cc1CN1CCN(Cc2ccccc2)CC1,1.0,21.3,19.3,-7.8,21.8,.,
COC(=O)C1=C(C(=O)OC)SC2(S1)C(C(=O)OC)=C(C(=O)OC)Sc1c2ssc1=O,117.3*,.,.,.,.,.,
C[C@]12CCC(=O)C=C1C=CC1C2CC[C@]2(C)C(=O)CCC12 (some centres not stated),1.6,9.2,3.1,50.0*,-2.1,57.2*,
CC[C@H](C)/C=C(C)/C=C/C1=CC2=C(Cl)C(=O)[C@@](C)(OC(C)=O)C(=O)C2=CO1,105.8*,10.3,37.5,12.5,26.8,.,
C[C@]12CCC3C(CC[C@H]4C[C@@H](O)CC[C@]34C)C1CC[C@@H]2OC(=O)[C@H](N)CCCCN (some centres not stated),27.1,-132.1,-175.1,66.1*,-65.2,57.3*,
O=C(/C=C/c1ccc(Cl)cc1)NC(=S)N1C[C@H]2C[C@H](C1)c1cccc(=O)n1C2,-36.5,-5.2,-6.9,-10.7,-8.4,.,
C[C@]12CC[C@H](OS(=O)(=O)O)CC1=CC[C@@H]1[C@@H]2CC[C@]2(C)C(=O)CC[C@@H]12,10.5,6.1,8.3,8.7,2.5,.,
COc1ccc2nc(NC3=NCCN3)sc2c1,8.9,14.4,33.3,94.7*,27.5,-25.1,
C[C@H]1C(=O)O[C@@H]2CCN3CC=C(COC(=O)[C@](C)(O)[C@]1(C)O)[C@H]23,-24.7,4.5,3.8,9.2,16.4,.,
C[C@]12CC[C@H](N)CC1=CCC1C2CC[C@@]2(C)C1CC[C@@H]2O (some centres not stated),2.6,-4.6,3.1,55.9*,-9.6,56.4*,
CCCNC(=O)N1[C@H]2CC[C@@H]1C(C(=O)OC)=C(c1cccc(C#N)c1)C2,12.9,1.4,2.1,11.1,-15.5,.,
C[C@@H]1CC2C3CC=C4C[C@@H](O)CC[C@]4(C)C3CC[C@]2(C)[C@H]1O (some centres not stated),14.6,18.9,26.8,56.5*,15.8,40.4,
CN1CCN(c2ccc(Cl)cc2N)CC1,16.6,-10.8,-3.8,27.0,-16.5,.,
CCC(=O)OC1CCC2C3CCC4CC(=O)C=CC4(C)C3CCC12C (configuration not stated),20.6,.,.,.,.,.,
Cc1ccc(Cl)cc1N1CCN(CCN)CC1,13.5,-9.7,-2.6,58.7*,8.8,56.9*,Casp1-ASC yeast=58.4*;NALP3 retest=67.0*
COC[C@H]1OC(=O)c2coc3c2[C@@]1(C)C1=C(C3=O)[C@@H]2CCC(=O)[C@@]2(C)C[C@H]1OC(C)=O,106.4*,.,.,.,.,.,
